# Paper PMC4336329 (PLoS ONE, 2015)
# About 14,000 (4.5%) of roughly 310,000 compounds showed an effect of 50% or more. Effects have a minus sign here. The full list was thinned out, with strong results kept by preference.
# Target: human ether-à-go-go-related gene (hERG) potassium channel (human, UniProt Q12809)
# Assay: primary screen, population patch clamp on CHO cells stably expressing hERG; higher = less effect of the substance
# 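Further: peak tail current of the secondary pulse compared with the same well before compound.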
# human ether-à-go-go-related gene (hERG) potassium channel, sequence (Q12809 whole entry, looked up): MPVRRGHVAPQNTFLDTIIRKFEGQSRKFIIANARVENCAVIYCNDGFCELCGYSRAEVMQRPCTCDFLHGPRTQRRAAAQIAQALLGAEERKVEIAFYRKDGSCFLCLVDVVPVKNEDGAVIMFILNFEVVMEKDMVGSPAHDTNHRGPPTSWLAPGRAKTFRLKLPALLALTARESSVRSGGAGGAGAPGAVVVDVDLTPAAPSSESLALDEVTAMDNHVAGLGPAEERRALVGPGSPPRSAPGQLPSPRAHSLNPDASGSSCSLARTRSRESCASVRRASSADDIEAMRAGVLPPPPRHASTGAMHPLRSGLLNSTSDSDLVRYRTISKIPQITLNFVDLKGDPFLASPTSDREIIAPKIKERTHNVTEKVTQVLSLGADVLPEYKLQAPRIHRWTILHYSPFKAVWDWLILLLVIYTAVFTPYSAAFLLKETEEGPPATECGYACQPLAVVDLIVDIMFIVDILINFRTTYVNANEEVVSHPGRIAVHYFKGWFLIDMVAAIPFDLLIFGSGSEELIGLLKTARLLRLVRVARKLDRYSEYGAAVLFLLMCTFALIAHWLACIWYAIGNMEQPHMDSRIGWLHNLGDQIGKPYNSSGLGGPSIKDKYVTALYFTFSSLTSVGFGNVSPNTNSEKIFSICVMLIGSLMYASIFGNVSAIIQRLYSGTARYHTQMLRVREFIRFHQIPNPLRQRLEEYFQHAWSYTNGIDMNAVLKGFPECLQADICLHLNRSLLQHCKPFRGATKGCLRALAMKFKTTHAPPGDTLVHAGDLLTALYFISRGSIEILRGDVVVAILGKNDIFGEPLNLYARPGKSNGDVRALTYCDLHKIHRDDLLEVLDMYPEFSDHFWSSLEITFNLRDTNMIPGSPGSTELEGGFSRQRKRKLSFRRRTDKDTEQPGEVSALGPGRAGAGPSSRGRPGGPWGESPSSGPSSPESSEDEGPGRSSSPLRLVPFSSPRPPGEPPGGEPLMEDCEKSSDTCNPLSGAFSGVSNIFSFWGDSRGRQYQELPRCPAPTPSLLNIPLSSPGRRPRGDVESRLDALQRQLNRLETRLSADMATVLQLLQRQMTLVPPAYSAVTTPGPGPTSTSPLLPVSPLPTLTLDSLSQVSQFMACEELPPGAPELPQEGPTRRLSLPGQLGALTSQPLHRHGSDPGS
row,SMILES,"hERG current change (%, negative = inhibition) at 10uM"
1,COc1ccccc1C(=O)NCCC(=O)N(C)CC(=O)Nc1ccc(C)cc1,7.91%
2,CCCCNC(=O)N1CCN(C/C=C/c2ccccc2)CC1,-29.9%
3,S=C(Nc1ccc(Cl)cc1)N(CCCN1CCOCC1)Cc1ccco1,-26%
4,CC1CC(C)CN(c2nc(NCc3ccco3)nc(N)c2[N+](=O)[O-])C1 (stereo not drawn),-27.4%
5,CCOc1ccccc1CNC(=O)C1CCCN(c2nnc(C)c3c(C)n(-c4ccccc4)nc23)C1 (stereo not drawn),4.08%
6,O=C(Oc1c(-c2ccccc2)c(=O)n2c3c(cccc13)CC2)c1ccc(F)cc1,10.4%
7,O=C1CC(N2CCN(c3ccccn3)CC2)C(=O)N1CC(c1ccccc1)c1ccccc1 (stereo not drawn),-64%
8,CCc1c(C)sc(NC(=O)/C=C/C(=O)O)c1C(N)=O,36.5%
9,CCN(C(=O)COc1ccccc1C(=O)NCc1ccccc1)C1CCS(=O)(=O)C1 (stereo not drawn),-22.1%
10,O=C(CCSCCC(=O)NCc1ccco1)NCc1ccco1,6.38%
11,CCOC(=O)Nc1ccc2nc3n(c(=O)c2c1)CCCCC3,7.45%
12,O=C(Cn1c(C(=O)NCC2CCCO2)cc2sccc21)c1ccccc1 (stereo not drawn),-3.47%
13,Cc1ccccc1C(NC(N)=O)c1ccccc1 (stereo not drawn),0.289%
14,CC(=O)c1cc(C(=O)NC2CCCc3c2cnn3-c2cc(C)cc(C)c2)[nH]n1 (stereo not drawn),-23%
15,CCOC(=O)N1CCN(CC(=O)N2c3ccccc3CC2C)CC1.O=C(O)C(=O)O (stereo not drawn),10.4%
16,COc1ccc([C@@H](C)NC(=O)c2ccc3oc(C(C)C)nc3c2)cc1,26.1%
17,O=C(O)CC1S/C(=N\N=C/c2ccccc2O)N(c2ccc(O)cc2)C1=O (stereo not drawn),9.18%
18,CCOC(=O)C(=O)Nc1nnc(SCc2ccc(F)cc2)s1,1.7%
19,Cc1ccc(C(CNC(=O)c2ccco2)N2CCN(C)CC2)cc1 (stereo not drawn),-11.1%
20,ONC(=Nc1ccccc1)c1ccccc1Cl,2.37%

row,SMILES,"hERG current change (%, negative = inhibition) at 10uM"
1,Cc1ccc(Nc2nc(=O)[nH]nc2C)cc1,-9.45%
2,O=C(CCC1N=C2c3ccccc3N=C(SCc3ccc(F)cc3)N2C1=O)NCc1ccco1 (stereo not drawn),-70.9%
3,COc1ccc(-n2c(SCC(=O)Nc3nc(C)cs3)nnc2-c2ccoc2C)cc1,-81%
4,N#C/C(=C(/O)COC(=O)c1cccnc1Cl)c1nc2ccccc2[nH]1,25.6%
5,Cc1cc(N2CCC(C(=O)NCC3CC3)CC2)nc(-c2ccccc2)n1,-73.1%
6,O=C(CCCn1c(=O)c2sccc2n(CC(=O)NCc2ccco2)c1=O)NCc1ccco1,-6.69%
7,Cl.O=C(NN1CCN(Cc2ccccc2)CC1)c1ccc(N2CCOCC2)c([N+](=O)[O-])c1,-66.6%
8,O=C(NCc1ccc(F)cc1)c1c2c(nc3ccccc13)CCC2,-21.1%
9,O=C(CN(Cc1ccc(F)cc1)C(=O)c1ccco1)NCc1ccc(F)cc1,-40.9%
10,CCCNC(=O)C(=O)N/N=C/c1ccc(OCc2ccccc2)cc1,26.9%
11,COc1ccc(-c2ccc(=O)n(Cc3cccc([N+](=O)[O-])c3)n2)cc1,-21.2%
12,CCOc1ccc(NC(=O)CN2CCN(CC(=O)Nc3ccc(OC)cc3OC)CC2)cc1,-74.2%
13,CC(O)CNCCCOc1ccccc1OCc1ccccc1.O=C(O)C(=O)O (stereo not drawn),-36.7%
14,Cc1ccc(S(=O)(=O)CCC(=O)OCC(=O)NCc2ccc(Cl)cc2)cc1,36.8%
15,COc1ccc(-c2c(C)nn3c(N4CCCCCC4)cc(C)nc23)cc1OC,7.94%
16,CCOc1ccc(NC(=S)N(CCOC)C2CCN(C(C)C)CC2)cc1,-29%
17,CN(C)S(=O)(=O)c1cccc(NC(=O)COC(=O)c2ccc3c(c2)OCO3)c1,-19.4%
18,CC(C)CCn1c(=O)c2ccccc2n2c(=S)[nH]nc12,18.2%
19,CCC(C)(C)C1CCC(NC(=O)N2CCN(c3ccccc3O)CC2)CC1 (stereo not drawn),-6.84%
20,CC(c1ccccc1)N1CC(C(=O)N2CCN(c3ccc(F)cc3)CC2)CC1=O (stereo not drawn),-65.3%

row,SMILES,"hERG current change (%, negative = inhibition) at 10uM"
1,O=C(c1ccc2c(c1)OCO2)C1CCCN(Cc2ccc3cccc(F)c3n2)C1 (stereo not drawn),-87%
2,CN(C)CCNC(=O)/C(=C/c1ccc(-c2cccc(Cl)c2)o1)NC(=O)c1ccccc1,-72%
3,COc1ccc(-c2nn3c(-c4ccccn4)nnc3s2)cc1OC,10.6%
4,CCN(CC)S(=O)(=O)c1cc(NC(=O)Cn2cnc3ccccc3c2=O)ccc1C,-54.8%
5,COc1ccc(CNC(=O)C2CCCN(c3nccc(C)n3)C2)cc1 (stereo not drawn),-0.849%
6,CC(C)CCCN1C(Nc2ccccc2)=NC[C@@H]1Cc1ccccc1,-62.3%
7,COc1ccc(N2CCN(C(=O)c3cc(-c4cc(OC)ccc4OC)nc4ccccc34)CC2)cc1,-1.23%
8,CCCCNC(=O)CC1N=C2c3ccccc3N=C(SCC(=O)Nc3ccccc3C)N2C1=O (stereo not drawn),-0.929%
9,CCCC(C)C(=O)Nc1nc(C)c(-c2csc(Nc3ccccc3OC)n2)s1 (stereo not drawn),14.5%
10,CCC(=O)Nc1ccc(C(=O)N/N=C/c2ccccc2[N+](=O)[O-])cc1,14.1%
11,COc1ccc(NC(=O)c2ccc3c(=O)n4c(nc3c2)CCCCC4)cc1,-40%
12,CCOc1ccccc1C(=O)NCCCCNC(=O)c1ccccc1OCC,-31.4%
13,CCN(CC(=O)NCc1ccncc1)S(=O)(=O)c1ccccc1,5.51%
14,CCC(=O)Nc1nc2ccccc2n1CCN(CC)CC,-14.1%
15,Cc1ccc(C(CNS(=O)(=O)c2ccccc2)N2CCN(C)CC2)cc1 (stereo not drawn),-53.6%
16,CCOC(=O)CC(NS(=O)(=O)c1ccc2[nH]cc(C(=O)O)c(=O)c2c1)c1ccc(OCC)c(OC)c1 (stereo not drawn),-1.02%
17,OCCCc1nc2n(n1)C(c1ccccc1)C=C(c1ccc(F)cc1)N2 (stereo not drawn),-12.8%
18,CCCS(=O)(=O)N1CCC(C(=O)NCCCOC)CC1,-0.339%
19,O=C(c1ccc(Br)c([N+](=O)[O-])c1)N1CCN(Cc2ccccc2)CC1,-61.2%
20,O=C(CSc1n[nH]c(-c2ccncc2)n1)Nc1ccc(Br)cc1,-2.1%
